Laboratory results as given in the supplement of paper PMC10127200.
Several values for one entry are separate records, joined by “and”; a condition that tells them apart may be missing. Equal values may be shown once. Where a name gives a salt, the structure may show the parent alone.

test system: FB; assay: Euclidean distance of Cell Painting phenotypic profile (signed KS, 77 features) to DMSO centroid (dimensionless distance); 5 or 10 uM (library dependent); higher = stronger phenotypic change vs DMSO (phenoactivity); details: 48 h
How it was run: (§1)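 Five cancer lines, together with a healthy fibroblast line, received library compounds for 48 h at a library-dependent 10 or 5 uM and 0.1% DMSO final. Harmony then derived 77 features from confocal 20X images (9 fields/well) of the stained cells, scoring each as a signed Kolmogorov-Smirnov statistic against same-plate vehicle wells. After plate-position correction, correlation weighting and replicate averaging at the top dose, phenoactivity was taken as each profile's Euclidean distance to the median vehicle profile.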

Structure (SMILES)	Euclidean distance
OCC1OC(OC2OC(CO)C(O)C(O)C2O)C(O)C(O)C1O [D-(+)-Trehalose Anhydrous]	1.26
CONC(=O)Nc1ccc(-c2sc3c(c2CN(C)C)c(=O)n(-c2ccc(OC)nn2)c(=O)n3Cc2c(F)cccc2F)cc1 [Relugolix]	1.4
CN1CCN(CCCN2c3ccccc3Sc3ccc(Cl)cc32)CC1 [Prochlorperazine dimaleate salt]	2.19
C[C@@H]1CCN(C(=O)CC#N)C[C@@H]1N(C)c1ncnc2[nH]ccc12	0.618 and 0.551
C[C@H]1CN(C[C@H](Cc2ccccc2)C(=O)NCC(=O)O)CC[C@@]1(C)c1cccc(O)c1 [Alvimopan dihydrate]	0.594
COc1ccccc1OCC(O)COC(N)=O (stereo not drawn) [Methocarbamol]	0.751
NC1=N[C@@]2(c3cc(NC(=O)c4ccc(F)cn4)ccc3F)COC[C@H]2CS1	1.04
O=c1c(O)c(-c2ccc(O)cc2)oc2cc(O)cc(O)c12 [Kaempferol]	1.36
COc1cc2c(cc1-c1c(C)noc1C)ncc1[nH]c(=O)n([C@H](C)c3ccccn3)c12	3.75
O=c1[nH]c(=O)n([C@H]2C[C@H](O)[C@@H](CO)O2)cc1/C=C/Br [Brivudine]	1.07
C[C@]1(c2nc3c(C(N)=O)cccc3[nH]2)CCCN1 [Veliparib (ABT-888)]	1.35
COc1cc2nccc(Oc3ccc(NC(=O)C4(C(=O)Nc5ccc(F)cc5)CC4)cc3)c2cc1OC	3.32
CN1CCN(C(=O)c2cc3cc(Cl)ccc3[nH]2)CC1	0.998
CCCCC(CC)COC(=O)CC(C(=O)OCC(CC)CCCC)S(=O)(=O)O (stereo not drawn) [Docusate Sodium]	1.2
O=C(O)Cc1ccccc1Nc1c(Cl)cccc1Cl [Diclofenac acid]	0.749
COc1ccccc1N1CCN(CC(O)COc2cccc3ccccc23)CC1 (stereo not drawn) [Naftopidil]	1.01
CC(=O)OC1CC2CCC1(C)C2(C)C (stereo not drawn) [Bornyl acetate]	1.11
CC(C)CCNc1ncccc1C(=O)N1CCN(Cc2ccccc2)CC1	0.894
C=C1C(=O)O[C@H]2[C@H]1CC/C(C)=C/CC[C@@]1(C)O[C@@H]21 [(-)-Parthenolide]	2.7
COc1ccc(C(=O)c2ccccc2)c(O)c1 [Oxybenzone]	1.34

Structure (SMILES)	Euclidean distance
N=C(NOCC(O)CN1CCCCC1)c1cccnc1 (stereo not drawn)	1.33
N[C@@H]1CCCC[C@H]1N.O=C([O-])C(=O)[O-].[Pt+2] [Eloxatin]	3.29
Cc1cc(C)c(/C=C2\C(=O)Nc3ccccc32)[nH]1 [Semaxanib (SU5416)]	1.08
CCCSc1ccc2[nH]c(NC(=O)OC)nc2c1 [Albendazole]	2.49
N[C@H](CO)C(=O)O [(R)-Serine]	0.797
O=C(O)c1ccc(Nc2ncc3c(n2)-c2ccc(Cl)cc2C(c2c(F)cccc2F)=NC3)cc1	2.34
C/C=C\c1ccc(O)c(OC)c1 [Isoeugenol]	0.672
C[C@H](NC(=O)[C@@H](O)c1cc(F)cc(F)c1)C(=O)N[C@@H]1C(=O)N(C)c2ccccc2-c2ccccc21	0.939
CS(=O)(=O)c1ccc(C(=O)Nc2ccc(Cl)c(-c3ccccn3)c2)c(Cl)c1 [Vismodegib (GDC-0449)]	1
CCc1cc2c(cc1N1CCC(N3CCOCC3)CC1)C(C)(C)c1[nH]c3cc(C#N)ccc3c1C2=O	1.15
CCC(C)(C)c1ccc(CC(C)CN2C[C@@H](C)O[C@@H](C)C2)cc1 (stereo partly drawn) [Amorolfine HCl]	1.61
COc1cc(Nc2ncc3c(n2)-c2ccc(Cl)cc2C(c2c(F)cccc2OC)=NC3)ccc1C(=O)O [Alisertib (MLN8237)]	3.08
Cc1ccc(NC(=O)C2(c3ccc4c(c3)OC(F)(F)O4)CC2)nc1-c1cccc(C(=O)O)c1 [VX-809 (Lumacaftor)]	0.88
COc1c(-c2ccc3cc(NS(C)(=O)=O)ccc3c2)cc(-n2ccc(=O)[nH]c2=O)cc1C(C)(C)C [Dasabuvir(ABT-333)]	1.48
CCCCOc1ccc(CC(=O)NO)cc1 [Bufexamac]	1.25
CC(C)c1nc(CN(C)C(=O)N[C@@H](CCN2CCOCC2)C(=O)N[C@H](CC[C@H](Cc2ccccc2)NC(=O)OCc2cncs2)Cc2ccccc2)cs1 [Cobicistat (GS-9350)]	1.66
CNS(=O)(=O)CCc1ccc2[nH]cc(C3CCN(C)CC3)c2c1 [Naratriptan]	0.996
C=CC(=O)Nc1cccc(Nc2nc(Nc3ccc(OCCOC)cc3)ncc2F)c1 [Spebrutinib (CC-292. AVL-292)]	3.98
C[C@@H](N)[C@H]1CC[C@H](C(=O)Nc2ccncc2)CC1	2.59

test system: HEPG2; assay: as above; details: 48 h
How it was run: as §1

Structure (SMILES)	Euclidean distance
OCC1OC(OC2OC(CO)C(O)C(O)C2O)C(O)C(O)C1O [D-(+)-Trehalose Anhydrous]	0.946
CONC(=O)Nc1ccc(-c2sc3c(c2CN(C)C)c(=O)n(-c2ccc(OC)nn2)c(=O)n3Cc2c(F)cccc2F)cc1 [Relugolix]	0.841
CN1CCN(CCCN2c3ccccc3Sc3ccc(Cl)cc32)CC1 [Prochlorperazine dimaleate salt]	2.85
C[C@@H]1CCN(C(=O)CC#N)C[C@@H]1N(C)c1ncnc2[nH]ccc12	0.886 and 0.785
C[C@H]1CN(C[C@H](Cc2ccccc2)C(=O)NCC(=O)O)CC[C@@]1(C)c1cccc(O)c1 [Alvimopan dihydrate]	0.342
COc1ccccc1OCC(O)COC(N)=O (stereo not drawn) [Methocarbamol]	1.83
NC1=N[C@@]2(c3cc(NC(=O)c4ccc(F)cn4)ccc3F)COC[C@H]2CS1	0.861
O=c1c(O)c(-c2ccc(O)cc2)oc2cc(O)cc(O)c12 [Kaempferol]	0.783
COc1cc2c(cc1-c1c(C)noc1C)ncc1[nH]c(=O)n([C@H](C)c3ccccn3)c12	1.77
O=c1[nH]c(=O)n([C@H]2C[C@H](O)[C@@H](CO)O2)cc1/C=C/Br [Brivudine]	0.725
C[C@]1(c2nc3c(C(N)=O)cccc3[nH]2)CCCN1 [Veliparib (ABT-888)]	0.938
COc1cc2nccc(Oc3ccc(NC(=O)C4(C(=O)Nc5ccc(F)cc5)CC4)cc3)c2cc1OC	2.4
CN1CCN(C(=O)c2cc3cc(Cl)ccc3[nH]2)CC1	0.507
CCCCC(CC)COC(=O)CC(C(=O)OCC(CC)CCCC)S(=O)(=O)O (stereo not drawn) [Docusate Sodium]	0.96
O=C(O)Cc1ccccc1Nc1c(Cl)cccc1Cl [Diclofenac acid]	0.668
COc1ccccc1N1CCN(CC(O)COc2cccc3ccccc23)CC1 (stereo not drawn) [Naftopidil]	0.934
CC(=O)OC1CC2CCC1(C)C2(C)C (stereo not drawn) [Bornyl acetate]	0.74
CC(C)CCNc1ncccc1C(=O)N1CCN(Cc2ccccc2)CC1	0.864
C=C1C(=O)O[C@H]2[C@H]1CC/C(C)=C/CC[C@@]1(C)O[C@@H]21 [(-)-Parthenolide]	1.55
COc1ccc(C(=O)c2ccccc2)c(O)c1 [Oxybenzone]	0.753

Structure (SMILES)	Euclidean distance
N=C(NOCC(O)CN1CCCCC1)c1cccnc1 (stereo not drawn)	0.604
N[C@@H]1CCCC[C@H]1N.O=C([O-])C(=O)[O-].[Pt+2] [Eloxatin]	2.14
Cc1cc(C)c(/C=C2\C(=O)Nc3ccccc32)[nH]1 [Semaxanib (SU5416)]	0.527
CCCSc1ccc2[nH]c(NC(=O)OC)nc2c1 [Albendazole]	2.15
N[C@H](CO)C(=O)O [(R)-Serine]	0.786
O=C(O)c1ccc(Nc2ncc3c(n2)-c2ccc(Cl)cc2C(c2c(F)cccc2F)=NC3)cc1	3.27
C/C=C\c1ccc(O)c(OC)c1 [Isoeugenol]	0.417
C[C@H](NC(=O)[C@@H](O)c1cc(F)cc(F)c1)C(=O)N[C@@H]1C(=O)N(C)c2ccccc2-c2ccccc21	0.864
CS(=O)(=O)c1ccc(C(=O)Nc2ccc(Cl)c(-c3ccccn3)c2)c(Cl)c1 [Vismodegib (GDC-0449)]	0.631
CCc1cc2c(cc1N1CCC(N3CCOCC3)CC1)C(C)(C)c1[nH]c3cc(C#N)ccc3c1C2=O	0.968
CCC(C)(C)c1ccc(CC(C)CN2C[C@@H](C)O[C@@H](C)C2)cc1 (stereo partly drawn) [Amorolfine HCl]	0.635
COc1cc(Nc2ncc3c(n2)-c2ccc(Cl)cc2C(c2c(F)cccc2OC)=NC3)ccc1C(=O)O [Alisertib (MLN8237)]	2.23
Cc1ccc(NC(=O)C2(c3ccc4c(c3)OC(F)(F)O4)CC2)nc1-c1cccc(C(=O)O)c1 [VX-809 (Lumacaftor)]	0.294
COc1c(-c2ccc3cc(NS(C)(=O)=O)ccc3c2)cc(-n2ccc(=O)[nH]c2=O)cc1C(C)(C)C [Dasabuvir(ABT-333)]	1.05
CCCCOc1ccc(CC(=O)NO)cc1 [Bufexamac]	0.883
CC(C)c1nc(CN(C)C(=O)N[C@@H](CCN2CCOCC2)C(=O)N[C@H](CC[C@H](Cc2ccccc2)NC(=O)OCc2cncs2)Cc2ccccc2)cs1 [Cobicistat (GS-9350)]	1.23
CNS(=O)(=O)CCc1ccc2[nH]cc(C3CCN(C)CC3)c2c1 [Naratriptan]	0.943
C=CC(=O)Nc1cccc(Nc2nc(Nc3ccc(OCCOC)cc3)ncc2F)c1 [Spebrutinib (CC-292. AVL-292)]	3.25
C[C@@H](N)[C@H]1CC[C@H](C(=O)Nc2ccncc2)CC1	1.02
